In article PMC7862700, “An all-to-all approach to the identification of sequence-specific readers for epigenetic DNA modifications on cytosine”:

Experiments:
Assay in all cases: DAPPL (digital affinity profiling via proximity ligation, sequencing); 10 mM Tris-HCl pH 7.5, 50 mM NaCl, 1 mM DTT, 4% glycerol, room temperature, 30 min; GST-TFs on glutathione beads, 16-mer random dsDNA library, 0.1% formaldehyde crosslink after washing; high values mean tight binding
FEV = target: T1, FEV (Homo sapiens, UniProt Q99581 1-238); details: protein: recombinant; tags: N-terminal GST; dsDNA, one strand shown
T1 sequence: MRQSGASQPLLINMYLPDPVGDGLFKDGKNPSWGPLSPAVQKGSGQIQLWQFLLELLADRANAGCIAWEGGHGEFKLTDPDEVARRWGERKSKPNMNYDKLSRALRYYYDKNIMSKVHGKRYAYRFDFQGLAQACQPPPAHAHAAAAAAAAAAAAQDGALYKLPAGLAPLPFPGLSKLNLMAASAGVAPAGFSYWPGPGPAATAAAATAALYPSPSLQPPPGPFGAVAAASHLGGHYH
Method in brief: (§1)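 GST fusions of human transcription factors were expressed in yeast and captured with glutathione beads. Once given DNA barcodes and pooled alongside a tag-only sample, they were incubated for 30 min at room temperature with 200 nmole of a random double-stranded 16-mer DNA library in Tris/NaCl/DTT/glycerol buffer, then washed, crosslinked (0.1% formaldehyde), proximity-ligated, PCR-amplified and sequenced on an Illumina NextSeq500. The binding signal of each hexamer is its read frequency for a factor divided by its frequency for the tag-only sample.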

ETV5 = ETV5 (Homo sapiens, UniProt P41161 1-510); details: protein: recombinant; tags: N-terminal GST; dsDNA, one strand shown
Chain of ETV5 (P41161 whole entry): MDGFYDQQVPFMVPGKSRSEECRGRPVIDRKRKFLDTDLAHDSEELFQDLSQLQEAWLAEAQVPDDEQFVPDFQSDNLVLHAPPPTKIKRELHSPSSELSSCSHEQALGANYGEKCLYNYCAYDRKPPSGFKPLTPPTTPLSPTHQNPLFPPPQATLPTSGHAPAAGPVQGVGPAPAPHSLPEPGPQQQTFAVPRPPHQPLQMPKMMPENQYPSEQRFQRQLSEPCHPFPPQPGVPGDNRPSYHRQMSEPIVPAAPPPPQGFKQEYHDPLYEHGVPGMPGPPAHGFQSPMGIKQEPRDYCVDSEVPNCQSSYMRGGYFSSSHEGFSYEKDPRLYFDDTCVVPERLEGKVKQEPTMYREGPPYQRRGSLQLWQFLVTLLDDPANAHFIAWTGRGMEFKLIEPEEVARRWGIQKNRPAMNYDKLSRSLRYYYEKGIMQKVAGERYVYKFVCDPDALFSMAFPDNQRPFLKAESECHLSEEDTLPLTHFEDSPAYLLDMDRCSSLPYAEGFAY
Method in brief: as §1

HSF1 = HSF1 (Homo sapiens, UniProt Q00613 1-529); details: protein: recombinant; tags: N-terminal GST; chain copies: 3; dsDNA, one strand shown
Chain of HSF1 (Q00613 whole entry): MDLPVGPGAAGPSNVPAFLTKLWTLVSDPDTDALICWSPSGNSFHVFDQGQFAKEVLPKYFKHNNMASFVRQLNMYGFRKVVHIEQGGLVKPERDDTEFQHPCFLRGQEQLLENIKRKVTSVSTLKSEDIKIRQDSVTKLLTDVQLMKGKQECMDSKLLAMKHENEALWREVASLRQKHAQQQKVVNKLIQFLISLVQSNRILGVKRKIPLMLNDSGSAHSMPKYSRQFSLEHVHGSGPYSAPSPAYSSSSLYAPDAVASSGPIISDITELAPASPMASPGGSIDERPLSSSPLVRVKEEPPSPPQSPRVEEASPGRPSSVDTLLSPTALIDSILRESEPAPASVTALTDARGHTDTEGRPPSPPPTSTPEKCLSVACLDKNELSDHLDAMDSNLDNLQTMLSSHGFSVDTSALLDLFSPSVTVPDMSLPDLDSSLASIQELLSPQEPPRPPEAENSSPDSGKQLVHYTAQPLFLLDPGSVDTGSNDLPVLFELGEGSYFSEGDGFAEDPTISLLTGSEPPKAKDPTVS
Method in brief: as §1

SPIC = target: T2, SPIC (Homo sapiens, UniProt Q8N5J4 1-248); details: protein: recombinant; tags: N-terminal GST; dsDNA, one strand shown
T2 sequence: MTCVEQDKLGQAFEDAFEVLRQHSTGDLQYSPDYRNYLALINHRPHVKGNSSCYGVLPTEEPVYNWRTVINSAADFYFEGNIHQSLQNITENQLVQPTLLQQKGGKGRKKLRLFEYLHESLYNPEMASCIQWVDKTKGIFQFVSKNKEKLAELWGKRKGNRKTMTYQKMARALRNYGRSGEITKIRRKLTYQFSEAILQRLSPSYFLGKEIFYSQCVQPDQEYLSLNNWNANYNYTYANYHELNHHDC
Method in brief: as §1

ELF4 = ELF4 (Homo sapiens, UniProt Q99607 1-663); details: protein: recombinant; tags: N-terminal GST; dsDNA, one strand shown
Chain of ELF4 (Q99607 whole entry): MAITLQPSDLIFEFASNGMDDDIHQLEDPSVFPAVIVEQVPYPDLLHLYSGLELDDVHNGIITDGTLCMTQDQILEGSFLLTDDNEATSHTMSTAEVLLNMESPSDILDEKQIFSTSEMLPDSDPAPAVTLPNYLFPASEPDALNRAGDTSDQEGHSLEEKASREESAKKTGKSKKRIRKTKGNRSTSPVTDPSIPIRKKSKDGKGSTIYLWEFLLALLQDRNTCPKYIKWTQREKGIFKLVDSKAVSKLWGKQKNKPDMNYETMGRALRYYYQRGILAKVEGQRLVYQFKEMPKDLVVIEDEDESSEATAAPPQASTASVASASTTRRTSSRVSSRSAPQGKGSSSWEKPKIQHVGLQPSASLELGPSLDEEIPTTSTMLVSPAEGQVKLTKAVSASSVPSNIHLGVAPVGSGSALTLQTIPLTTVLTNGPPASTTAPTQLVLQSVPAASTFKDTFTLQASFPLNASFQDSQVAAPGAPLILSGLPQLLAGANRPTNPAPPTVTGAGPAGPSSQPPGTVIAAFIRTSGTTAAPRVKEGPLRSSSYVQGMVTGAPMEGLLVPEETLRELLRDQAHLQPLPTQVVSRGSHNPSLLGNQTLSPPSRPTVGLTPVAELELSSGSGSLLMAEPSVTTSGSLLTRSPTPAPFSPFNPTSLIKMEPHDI
Method in brief: as §1

ELK4 = target: T3, ELK4 (Homo sapiens, UniProt P28324-2 1-405); details: protein: recombinant; tags: N-terminal GST; dsDNA, one strand shown
T3 sequence: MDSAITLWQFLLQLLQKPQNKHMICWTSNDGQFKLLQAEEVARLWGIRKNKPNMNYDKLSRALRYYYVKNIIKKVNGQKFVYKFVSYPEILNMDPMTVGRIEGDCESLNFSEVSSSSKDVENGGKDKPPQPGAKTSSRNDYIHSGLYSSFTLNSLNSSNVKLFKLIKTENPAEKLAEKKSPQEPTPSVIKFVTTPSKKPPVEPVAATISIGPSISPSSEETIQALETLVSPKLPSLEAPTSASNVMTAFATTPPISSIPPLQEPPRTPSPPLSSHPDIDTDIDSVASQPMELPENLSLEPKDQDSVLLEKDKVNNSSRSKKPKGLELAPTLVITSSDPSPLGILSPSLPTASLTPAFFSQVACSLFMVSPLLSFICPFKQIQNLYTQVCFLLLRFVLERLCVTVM
Method in brief: as §1

ELF3 = target: T4, ELF3 (Homo sapiens, UniProt P78545 1-371); details: protein: recombinant; tags: N-terminal GST; dsDNA, one strand shown
T4 sequence: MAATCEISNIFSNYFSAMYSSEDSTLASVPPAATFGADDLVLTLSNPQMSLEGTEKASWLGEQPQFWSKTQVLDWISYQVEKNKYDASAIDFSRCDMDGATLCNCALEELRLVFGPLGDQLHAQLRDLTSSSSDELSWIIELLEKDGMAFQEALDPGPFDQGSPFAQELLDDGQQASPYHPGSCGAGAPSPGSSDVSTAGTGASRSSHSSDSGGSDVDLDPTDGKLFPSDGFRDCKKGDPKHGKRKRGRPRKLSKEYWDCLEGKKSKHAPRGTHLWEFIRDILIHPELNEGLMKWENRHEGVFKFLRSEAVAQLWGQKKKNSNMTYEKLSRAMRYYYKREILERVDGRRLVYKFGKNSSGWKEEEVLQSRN
Method in brief: as §1

CRX = CRX (Homo sapiens, UniProt O43186 1-299); details: protein: recombinant; tags: N-terminal GST; dsDNA, one strand shown
Chain of CRX (O43186 whole entry): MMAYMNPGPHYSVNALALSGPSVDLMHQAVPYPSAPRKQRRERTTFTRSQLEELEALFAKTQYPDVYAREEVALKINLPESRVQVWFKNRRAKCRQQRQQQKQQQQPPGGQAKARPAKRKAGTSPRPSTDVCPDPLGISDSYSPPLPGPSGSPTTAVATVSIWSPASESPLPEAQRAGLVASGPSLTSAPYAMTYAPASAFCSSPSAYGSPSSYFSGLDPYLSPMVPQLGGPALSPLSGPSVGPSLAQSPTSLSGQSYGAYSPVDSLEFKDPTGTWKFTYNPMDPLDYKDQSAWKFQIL
Method in brief: as §1

ETV1 = ETV1 (Homo sapiens, UniProt P50549 1-477); details: protein: recombinant; tags: N-terminal GST; dsDNA, one strand shown
Chain of ETV1 (P50549 whole entry): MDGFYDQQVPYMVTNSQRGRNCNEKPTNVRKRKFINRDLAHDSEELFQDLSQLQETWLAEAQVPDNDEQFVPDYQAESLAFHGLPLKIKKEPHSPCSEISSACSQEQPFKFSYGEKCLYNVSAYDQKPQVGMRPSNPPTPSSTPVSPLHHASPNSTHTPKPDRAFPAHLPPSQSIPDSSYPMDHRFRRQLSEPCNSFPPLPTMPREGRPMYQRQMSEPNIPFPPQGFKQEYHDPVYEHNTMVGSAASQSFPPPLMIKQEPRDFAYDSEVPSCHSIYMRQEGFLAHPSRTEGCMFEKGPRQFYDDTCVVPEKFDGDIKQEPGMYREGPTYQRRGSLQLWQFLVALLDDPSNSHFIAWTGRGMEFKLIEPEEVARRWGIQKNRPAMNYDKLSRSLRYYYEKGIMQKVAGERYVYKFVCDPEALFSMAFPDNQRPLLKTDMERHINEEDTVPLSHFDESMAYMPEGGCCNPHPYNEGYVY
Method in brief: as §1

ERF = target: T5, ERF (Homo sapiens, UniProt P50548 1-548); details: protein: recombinant; tags: N-terminal GST; dsDNA, one strand shown
T5 sequence: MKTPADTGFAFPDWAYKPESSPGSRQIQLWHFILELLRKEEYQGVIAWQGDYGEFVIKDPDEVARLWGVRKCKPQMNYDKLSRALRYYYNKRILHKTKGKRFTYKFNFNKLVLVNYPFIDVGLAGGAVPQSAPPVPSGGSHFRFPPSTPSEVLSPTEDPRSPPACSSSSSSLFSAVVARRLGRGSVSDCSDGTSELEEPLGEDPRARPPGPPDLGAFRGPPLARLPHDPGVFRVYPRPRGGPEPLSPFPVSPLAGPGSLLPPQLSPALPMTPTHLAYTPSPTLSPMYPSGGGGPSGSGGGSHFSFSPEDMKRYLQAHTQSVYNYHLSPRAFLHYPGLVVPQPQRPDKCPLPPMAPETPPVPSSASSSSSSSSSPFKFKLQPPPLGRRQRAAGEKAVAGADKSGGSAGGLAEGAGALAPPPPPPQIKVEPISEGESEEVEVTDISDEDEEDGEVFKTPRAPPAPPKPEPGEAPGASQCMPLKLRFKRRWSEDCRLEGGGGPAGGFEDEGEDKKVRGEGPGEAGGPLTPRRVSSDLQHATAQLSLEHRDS
Method in brief: as §1

ETV3L = target: T6, ETV3L (Homo sapiens, UniProt Q6ZN32 1-361); details: protein: recombinant; tags: N-terminal GST; dsDNA, one strand shown
T6 sequence: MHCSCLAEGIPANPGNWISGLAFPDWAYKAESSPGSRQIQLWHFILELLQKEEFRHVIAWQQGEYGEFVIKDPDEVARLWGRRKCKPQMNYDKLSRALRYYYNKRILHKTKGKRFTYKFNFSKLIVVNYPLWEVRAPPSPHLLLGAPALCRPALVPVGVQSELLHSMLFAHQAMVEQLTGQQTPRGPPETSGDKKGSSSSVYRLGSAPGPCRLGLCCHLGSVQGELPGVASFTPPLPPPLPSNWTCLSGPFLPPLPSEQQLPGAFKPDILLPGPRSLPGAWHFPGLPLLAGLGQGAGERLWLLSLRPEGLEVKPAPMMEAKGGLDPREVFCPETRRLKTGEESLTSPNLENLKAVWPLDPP
Method in brief: as §1

ETS2 = target: T7, ETS2 (Homo sapiens, UniProt P15036 1-469); details: protein: recombinant; tags: N-terminal GST; dsDNA, one strand shown
T7 sequence: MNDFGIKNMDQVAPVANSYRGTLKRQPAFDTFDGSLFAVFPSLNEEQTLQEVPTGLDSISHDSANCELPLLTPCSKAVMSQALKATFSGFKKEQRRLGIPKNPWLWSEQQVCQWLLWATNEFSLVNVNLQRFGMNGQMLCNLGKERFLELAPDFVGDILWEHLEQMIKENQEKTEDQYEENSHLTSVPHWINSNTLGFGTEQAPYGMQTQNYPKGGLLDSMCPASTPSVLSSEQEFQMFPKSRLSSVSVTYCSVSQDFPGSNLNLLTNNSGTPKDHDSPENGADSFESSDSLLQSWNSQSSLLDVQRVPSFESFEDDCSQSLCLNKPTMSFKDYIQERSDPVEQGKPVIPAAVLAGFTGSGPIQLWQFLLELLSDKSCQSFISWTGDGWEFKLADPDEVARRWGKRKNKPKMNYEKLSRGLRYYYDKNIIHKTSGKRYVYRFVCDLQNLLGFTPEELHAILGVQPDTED
Method in brief: as §1

ETV7 = target: T8, ETV7 (Homo sapiens, UniProt Q9Y603 1-341); details: protein: recombinant; tags: N-terminal GST; dsDNA, one strand shown
T8 sequence: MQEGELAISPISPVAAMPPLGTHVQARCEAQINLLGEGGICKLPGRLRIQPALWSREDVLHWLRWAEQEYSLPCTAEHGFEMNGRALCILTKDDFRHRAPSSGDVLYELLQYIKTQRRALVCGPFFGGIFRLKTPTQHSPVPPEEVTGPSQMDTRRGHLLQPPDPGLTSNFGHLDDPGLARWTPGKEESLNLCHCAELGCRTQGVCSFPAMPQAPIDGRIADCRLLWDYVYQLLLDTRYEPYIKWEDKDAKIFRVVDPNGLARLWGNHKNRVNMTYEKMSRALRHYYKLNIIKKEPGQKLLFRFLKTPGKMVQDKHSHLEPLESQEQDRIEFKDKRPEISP
Method in brief: as §1

ETV3 = target: T9, ETV3 (Homo sapiens, UniProt P41162-2 1-143); details: protein: recombinant; tags: N-terminal GST; dsDNA, one strand shown
T9 sequence: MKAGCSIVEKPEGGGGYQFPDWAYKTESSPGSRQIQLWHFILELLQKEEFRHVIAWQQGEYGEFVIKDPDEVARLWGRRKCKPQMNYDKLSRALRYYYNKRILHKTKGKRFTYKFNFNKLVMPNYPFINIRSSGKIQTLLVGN
Method in brief: as §1

ETV6 = ETV6 (Homo sapiens, UniProt P41212 1-452); details: protein: recombinant; tags: N-terminal GST; dsDNA, one strand shown
Chain of ETV6 (P41212 whole entry): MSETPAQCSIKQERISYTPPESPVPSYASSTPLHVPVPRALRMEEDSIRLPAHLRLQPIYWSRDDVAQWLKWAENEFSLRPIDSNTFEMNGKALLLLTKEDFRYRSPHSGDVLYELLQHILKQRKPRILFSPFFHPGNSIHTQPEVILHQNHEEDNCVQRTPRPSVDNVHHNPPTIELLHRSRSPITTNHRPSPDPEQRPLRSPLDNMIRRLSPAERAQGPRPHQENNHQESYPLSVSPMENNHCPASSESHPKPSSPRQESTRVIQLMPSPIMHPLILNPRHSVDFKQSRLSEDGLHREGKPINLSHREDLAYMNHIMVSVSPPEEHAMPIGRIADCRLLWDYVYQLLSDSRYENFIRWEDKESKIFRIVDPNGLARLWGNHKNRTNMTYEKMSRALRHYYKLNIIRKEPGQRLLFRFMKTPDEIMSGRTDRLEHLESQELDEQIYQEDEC
Method in brief: as §1

SPDEF = target: T10, SPDEF (Homo sapiens, UniProt O95238 1-335); details: protein: recombinant; tags: N-terminal GST; dsDNA, one strand shown
T10 sequence: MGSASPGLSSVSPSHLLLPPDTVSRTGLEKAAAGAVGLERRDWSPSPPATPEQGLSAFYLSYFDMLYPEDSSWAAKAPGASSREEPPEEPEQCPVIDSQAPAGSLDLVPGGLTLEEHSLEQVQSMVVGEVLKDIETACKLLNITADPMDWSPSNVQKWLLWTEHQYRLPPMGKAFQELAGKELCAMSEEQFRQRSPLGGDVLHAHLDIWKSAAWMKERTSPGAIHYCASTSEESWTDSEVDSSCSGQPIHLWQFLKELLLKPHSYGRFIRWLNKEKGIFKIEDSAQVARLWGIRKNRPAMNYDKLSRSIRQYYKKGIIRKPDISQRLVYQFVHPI
Method in brief: as §1

ELF5 = target: T11, ELF5 (Homo sapiens, UniProt Q9UKW6-2 1-255); details: protein: recombinant; tags: N-terminal GST; dsDNA, one strand shown
T11 sequence: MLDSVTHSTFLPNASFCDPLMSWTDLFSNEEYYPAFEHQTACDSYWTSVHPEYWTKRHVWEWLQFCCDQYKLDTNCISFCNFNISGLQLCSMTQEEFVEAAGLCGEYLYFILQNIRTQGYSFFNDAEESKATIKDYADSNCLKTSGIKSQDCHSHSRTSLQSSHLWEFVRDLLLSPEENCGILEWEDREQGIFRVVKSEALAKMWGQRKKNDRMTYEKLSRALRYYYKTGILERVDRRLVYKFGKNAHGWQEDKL
Method in brief: as §1

Sequence	binding signal (FEV)	binding signal (ETV5)	binding signal (HSF1)	binding signal (SPIC)	binding signal (ELF4)	binding signal (ELK4)	binding signal (ELF3)	binding signal (CRX)	binding signal (ETV1)	binding signal (ERF)	binding signal (ETV3L)	binding signal (ETS2)	binding signal (ETV7)	binding signal (ETV3)	binding signal (ETV6)	binding signal (SPDEF)	binding signal (ELF5)
CGATCA	1.04 fold enrichment (6-mer frequency, TF over GST control)	1.03 fold enrichment (6-mer frequency, TF over GST control)	1.22 fold enrichment (6-mer frequency, TF over GST control)	1.06 fold enrichment (6-mer frequency, TF over GST control)	1.06 fold enrichment (6-mer frequency, TF over GST control)	1.07 fold enrichment (6-mer frequency, TF over GST control)	1.07 fold enrichment (6-mer frequency, TF over GST control)	1.16 fold enrichment (6-mer frequency, TF over GST control)	1.04 fold enrichment (6-mer frequency, TF over GST control)	1.09 fold enrichment (6-mer frequency, TF over GST control)	1.1 fold enrichment (6-mer frequency, TF over GST control)	1.19 fold enrichment (6-mer frequency, TF over GST control)	1.08 fold enrichment (6-mer frequency, TF over GST control)	1.1 fold enrichment (6-mer frequency, TF over GST control)	1.05 fold enrichment (6-mer frequency, TF over GST control)	–	–
AATAGG	1.13 fold enrichment (6-mer frequency, TF over GST control)	1.16 fold enrichment (6-mer frequency, TF over GST control)	1.02 fold enrichment (6-mer frequency, TF over GST control)	1.14 fold enrichment (6-mer frequency, TF over GST control)	1.04 fold enrichment (6-mer frequency, TF over GST control)	1.08 fold enrichment (6-mer frequency, TF over GST control)	1.09 fold enrichment (6-mer frequency, TF over GST control)	1.21 fold enrichment (6-mer frequency, TF over GST control)	1.25 fold enrichment (6-mer frequency, TF over GST control)	1.21 fold enrichment (6-mer frequency, TF over GST control)	1.12 fold enrichment (6-mer frequency, TF over GST control)	1.16 fold enrichment (6-mer frequency, TF over GST control)	1.27 fold enrichment (6-mer frequency, TF over GST control)	1.15 fold enrichment (6-mer frequency, TF over GST control)	1.27 fold enrichment (6-mer frequency, TF over GST control)	1.22 fold enrichment (6-mer frequency, TF over GST control)	1.19 fold enrichment (6-mer frequency, TF over GST control)
